# Data published in PubChem BioAssay (NCI).
# The panel holds about 83,000 compounds, 20% with a hit somewhere; the sample as a whole holds those more often.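 Single-dose data. Exposure time 48 hours. Values below 10 considered active.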 Unmarked numbers belong to inactive results. The source made the active and inactive calls.
# Test system: MDA-MB-468 breast
# Assay: NCI-60 one-dose screen, 48 h (100 = growth as untreated, 0 = no growth, -100 = all killed)
# Conditions: 10 µM unless noted
row,Structure (SMILES),growth
1,COc1ccc2cn3c4ccc(O)cc4[nH]c(=O)c3c2c1,-11.9% (active)
2,c1cc(C2CCCCC2)ccc1OCCCCCCN1CCNCC1,1.63% (active)
3,COc1ccc(/C=C/C(=O)c2ccc(NC(=O)CSc3nnc(-c4ccc(OC)cc4)n3-c3ccccc3)cc2)cc1,106%
4,CCc1ccc(NC(=O)N[C@@H](Cc2cccc(F)c2)C(=O)N[C@@H]2C(=O)N3CCC[C@H]3C(=O)N3CCCC[C@H]3C(=O)N[C@@H](C)C(=O)N3C[C@H](C)C[C@H]3C(=O)O[C@H]2C)c(F)c1,-18.2% (active)
5,CC(C)Sc1nc(Cl)c(C#N)c(-c2ccc(F)cc2)n1,98.9%
6,Cc1cc2nc(C(Cl)Cl)nc(-c3ccc(Cl)cc3)n2n1,-47.3% (active)
7,CS(=O)(=O)Nc1ccc(Nc2c3ccccc3nc3cc(N)ccc23)cc1,-52.9% (active)
8,c1ccc2c(Nc3cccc4ccccc34)cccc2c1,61.8%
9,Cn1c(SCC(=O)c2cccs2)nc2ccccc2c1=O,68.7%
10,CN(/C(N)=N/N=C/c1c2ccccc2cc2ccccc12)C1CCCCC1,4.88% (active)
11,COc1cccc(-c2nn(-c3ccccc3)cc2-c2ccnc(NCCNS(=O)(=O)c3cccc(F)c3)c2)c1,15.8%
12,O=C(Nc1cccc(C2=NCCN2)c1)c1ccc(N=Nc2ccc(C(=O)Nc3cccc(C4=NCCN4)c3)cc2)cc1,6.96% (active)
13,COc1ccc(-c2oc3cc(O)c(OC)c(O)c3c(=O)c2OC)cc1O,-26.6% (active)
14,O=C(CSc1ccc(-c2nc3ccccc3[nH]2)cn1)N1CCN(c2ccccc2F)CC1,53.1%
